A number with no mark means an inactive call.
Assays:
Assay in all cases: log2 ratio of Biotin-Ahx-Ub-VS probe labelling (fragment/DMSO); higher = less target engagement (more negative = stronger competition), active = hit call of the paper (q ≤ 0.05, log2 ratio ≤ -1)
Conditions in all cases: compound concentration: 200 uM; treatment time: 3 h
[1] = target: UniProt O00507
Outline: (§1)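 HEK293T lysate (495 µg per sample, in Tris/CHAPS/IGEPAL buffer with protease inhibitors) was exposed in triplicate for 3 h to fragment at 200 µM or to vehicle, then to Biotin-Ahx-Ub-VS at 0.5 µM final for 1 h. Labelled DUBs were enriched on NeutrAvidin, digested with LysC and trypsin, and analysed by diaPASEF LC-MS/MS. Spectronaut label-free quantities were normalised to the global median, and values are average log2 ratios of fragment over vehicle from an unpaired t-test. Only proteins with ≥2 unique peptides were used.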

[2] = target: UniProt P51784
Outline: as §1

[3] = target: T1, UniProt Q5T2D3
T1 sequence (whole entry): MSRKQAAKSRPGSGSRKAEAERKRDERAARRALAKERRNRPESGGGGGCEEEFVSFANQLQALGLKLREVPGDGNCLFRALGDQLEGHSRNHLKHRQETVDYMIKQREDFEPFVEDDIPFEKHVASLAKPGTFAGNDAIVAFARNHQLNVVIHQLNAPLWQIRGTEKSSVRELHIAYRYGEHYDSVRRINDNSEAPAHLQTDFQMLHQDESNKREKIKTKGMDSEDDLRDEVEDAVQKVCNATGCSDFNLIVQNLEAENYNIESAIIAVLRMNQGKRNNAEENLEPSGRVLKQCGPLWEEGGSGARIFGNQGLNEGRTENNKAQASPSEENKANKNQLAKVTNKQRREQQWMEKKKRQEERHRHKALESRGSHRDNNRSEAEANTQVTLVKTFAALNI
Outline: as §1

[4] = target: T2, UniProt Q8TE49
T2 sequence (whole entry): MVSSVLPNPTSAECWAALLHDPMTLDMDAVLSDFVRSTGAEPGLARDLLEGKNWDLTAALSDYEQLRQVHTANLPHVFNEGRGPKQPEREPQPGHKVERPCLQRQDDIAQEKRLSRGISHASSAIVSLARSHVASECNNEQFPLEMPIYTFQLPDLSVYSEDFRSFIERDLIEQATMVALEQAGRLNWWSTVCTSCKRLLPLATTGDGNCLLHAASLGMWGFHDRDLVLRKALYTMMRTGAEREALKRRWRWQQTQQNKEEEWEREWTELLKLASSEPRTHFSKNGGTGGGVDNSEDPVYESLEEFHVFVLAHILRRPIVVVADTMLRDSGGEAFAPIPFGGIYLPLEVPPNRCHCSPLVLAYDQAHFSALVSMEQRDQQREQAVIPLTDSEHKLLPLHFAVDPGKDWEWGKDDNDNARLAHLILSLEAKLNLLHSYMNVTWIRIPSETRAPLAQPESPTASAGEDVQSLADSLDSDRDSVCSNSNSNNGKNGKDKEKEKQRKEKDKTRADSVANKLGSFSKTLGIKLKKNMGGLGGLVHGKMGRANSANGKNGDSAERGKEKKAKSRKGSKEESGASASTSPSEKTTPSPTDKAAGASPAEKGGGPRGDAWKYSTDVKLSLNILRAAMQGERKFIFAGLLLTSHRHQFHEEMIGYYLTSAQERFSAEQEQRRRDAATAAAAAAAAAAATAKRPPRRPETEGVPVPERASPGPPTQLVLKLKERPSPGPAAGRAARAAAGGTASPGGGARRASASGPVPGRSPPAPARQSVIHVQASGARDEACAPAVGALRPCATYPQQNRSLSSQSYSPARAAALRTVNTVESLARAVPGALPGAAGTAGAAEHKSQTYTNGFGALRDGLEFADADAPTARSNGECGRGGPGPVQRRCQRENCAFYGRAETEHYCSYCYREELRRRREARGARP
Outline: as §1

[5] = target: T3, UniProt Q9P2H5
T3 sequence (whole entry): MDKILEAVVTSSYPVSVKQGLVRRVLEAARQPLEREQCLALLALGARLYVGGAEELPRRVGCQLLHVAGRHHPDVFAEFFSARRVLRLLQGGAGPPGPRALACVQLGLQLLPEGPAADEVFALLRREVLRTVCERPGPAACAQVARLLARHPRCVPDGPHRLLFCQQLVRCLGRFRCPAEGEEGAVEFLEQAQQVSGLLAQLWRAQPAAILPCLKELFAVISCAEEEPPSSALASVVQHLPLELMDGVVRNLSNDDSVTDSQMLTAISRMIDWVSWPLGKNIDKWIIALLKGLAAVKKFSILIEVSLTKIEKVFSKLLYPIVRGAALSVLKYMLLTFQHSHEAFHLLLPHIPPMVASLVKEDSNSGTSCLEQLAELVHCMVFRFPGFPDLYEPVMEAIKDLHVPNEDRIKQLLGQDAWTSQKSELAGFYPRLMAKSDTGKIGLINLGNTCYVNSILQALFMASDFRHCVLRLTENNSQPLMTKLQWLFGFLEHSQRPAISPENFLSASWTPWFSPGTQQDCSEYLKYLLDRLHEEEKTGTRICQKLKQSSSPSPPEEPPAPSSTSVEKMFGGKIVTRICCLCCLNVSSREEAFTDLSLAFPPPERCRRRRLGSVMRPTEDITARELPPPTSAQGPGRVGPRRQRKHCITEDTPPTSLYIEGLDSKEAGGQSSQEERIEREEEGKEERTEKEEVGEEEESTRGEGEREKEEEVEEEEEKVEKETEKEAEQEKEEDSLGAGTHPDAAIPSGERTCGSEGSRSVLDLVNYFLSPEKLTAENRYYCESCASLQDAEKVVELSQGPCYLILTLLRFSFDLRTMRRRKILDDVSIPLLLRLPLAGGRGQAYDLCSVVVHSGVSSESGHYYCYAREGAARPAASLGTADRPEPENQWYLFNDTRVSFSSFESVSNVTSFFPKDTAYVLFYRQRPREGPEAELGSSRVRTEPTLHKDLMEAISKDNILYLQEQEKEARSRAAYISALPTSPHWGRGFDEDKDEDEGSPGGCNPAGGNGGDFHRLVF
Outline: as §1

[6] = target: T4, UniProt Q9UGI0
T4 sequence (whole entry): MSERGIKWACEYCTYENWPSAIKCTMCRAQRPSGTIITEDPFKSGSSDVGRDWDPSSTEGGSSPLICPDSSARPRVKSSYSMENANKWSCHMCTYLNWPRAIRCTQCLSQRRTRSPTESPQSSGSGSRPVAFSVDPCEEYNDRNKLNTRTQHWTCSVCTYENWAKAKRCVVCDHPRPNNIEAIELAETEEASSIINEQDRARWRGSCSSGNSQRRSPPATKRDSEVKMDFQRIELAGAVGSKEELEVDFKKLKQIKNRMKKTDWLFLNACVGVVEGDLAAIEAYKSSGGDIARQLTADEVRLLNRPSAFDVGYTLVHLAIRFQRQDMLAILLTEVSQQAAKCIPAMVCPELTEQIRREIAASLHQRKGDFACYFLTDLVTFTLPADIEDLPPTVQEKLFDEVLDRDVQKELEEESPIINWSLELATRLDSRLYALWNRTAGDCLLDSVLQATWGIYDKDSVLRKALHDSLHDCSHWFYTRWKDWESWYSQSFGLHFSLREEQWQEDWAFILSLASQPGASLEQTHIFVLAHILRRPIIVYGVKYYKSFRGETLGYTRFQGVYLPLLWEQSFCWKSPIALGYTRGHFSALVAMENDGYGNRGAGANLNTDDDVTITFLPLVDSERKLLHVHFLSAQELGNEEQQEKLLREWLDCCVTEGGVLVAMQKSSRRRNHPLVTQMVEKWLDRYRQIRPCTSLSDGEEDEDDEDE
Outline: as §1

[7] = target: T5, YOD1 (UniProt Q5VVQ6)
T5 sequence (whole entry): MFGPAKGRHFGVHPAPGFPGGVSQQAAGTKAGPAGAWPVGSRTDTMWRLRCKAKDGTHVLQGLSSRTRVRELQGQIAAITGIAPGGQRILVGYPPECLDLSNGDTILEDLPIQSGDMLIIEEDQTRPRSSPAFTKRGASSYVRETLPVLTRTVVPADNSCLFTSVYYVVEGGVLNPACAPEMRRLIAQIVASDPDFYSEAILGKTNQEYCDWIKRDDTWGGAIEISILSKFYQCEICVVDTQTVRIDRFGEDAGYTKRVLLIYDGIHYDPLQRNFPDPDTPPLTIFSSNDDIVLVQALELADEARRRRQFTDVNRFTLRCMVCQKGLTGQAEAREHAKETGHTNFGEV
Outline: as §1

Sequence of UniProt P51784 (P51784 whole entry): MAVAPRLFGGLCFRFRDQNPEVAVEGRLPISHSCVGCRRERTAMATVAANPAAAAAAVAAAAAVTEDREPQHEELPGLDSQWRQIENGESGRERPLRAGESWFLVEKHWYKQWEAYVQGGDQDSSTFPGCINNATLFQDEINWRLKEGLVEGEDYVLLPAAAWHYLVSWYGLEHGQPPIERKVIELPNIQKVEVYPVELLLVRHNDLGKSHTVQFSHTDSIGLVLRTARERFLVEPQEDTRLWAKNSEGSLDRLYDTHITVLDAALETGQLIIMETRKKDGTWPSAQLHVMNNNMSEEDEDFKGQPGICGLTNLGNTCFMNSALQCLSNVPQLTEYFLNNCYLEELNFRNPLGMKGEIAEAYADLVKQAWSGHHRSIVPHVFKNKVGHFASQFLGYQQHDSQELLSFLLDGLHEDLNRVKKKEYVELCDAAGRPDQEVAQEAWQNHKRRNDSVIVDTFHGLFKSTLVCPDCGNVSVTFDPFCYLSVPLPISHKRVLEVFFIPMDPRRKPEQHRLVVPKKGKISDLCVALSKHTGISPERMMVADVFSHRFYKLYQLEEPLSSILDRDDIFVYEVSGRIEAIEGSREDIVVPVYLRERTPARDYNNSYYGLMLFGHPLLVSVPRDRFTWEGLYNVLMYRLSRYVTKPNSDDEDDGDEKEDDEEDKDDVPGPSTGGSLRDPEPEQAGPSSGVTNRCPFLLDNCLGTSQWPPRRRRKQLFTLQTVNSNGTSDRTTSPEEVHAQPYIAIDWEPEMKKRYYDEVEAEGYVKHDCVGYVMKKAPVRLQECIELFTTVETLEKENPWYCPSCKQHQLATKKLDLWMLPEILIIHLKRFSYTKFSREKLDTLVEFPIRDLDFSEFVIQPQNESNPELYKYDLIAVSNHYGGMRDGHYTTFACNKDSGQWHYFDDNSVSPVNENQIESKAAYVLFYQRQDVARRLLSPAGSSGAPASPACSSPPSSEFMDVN
Sequence of UniProt O00507 (O00507 whole entry, the tested form may be a part): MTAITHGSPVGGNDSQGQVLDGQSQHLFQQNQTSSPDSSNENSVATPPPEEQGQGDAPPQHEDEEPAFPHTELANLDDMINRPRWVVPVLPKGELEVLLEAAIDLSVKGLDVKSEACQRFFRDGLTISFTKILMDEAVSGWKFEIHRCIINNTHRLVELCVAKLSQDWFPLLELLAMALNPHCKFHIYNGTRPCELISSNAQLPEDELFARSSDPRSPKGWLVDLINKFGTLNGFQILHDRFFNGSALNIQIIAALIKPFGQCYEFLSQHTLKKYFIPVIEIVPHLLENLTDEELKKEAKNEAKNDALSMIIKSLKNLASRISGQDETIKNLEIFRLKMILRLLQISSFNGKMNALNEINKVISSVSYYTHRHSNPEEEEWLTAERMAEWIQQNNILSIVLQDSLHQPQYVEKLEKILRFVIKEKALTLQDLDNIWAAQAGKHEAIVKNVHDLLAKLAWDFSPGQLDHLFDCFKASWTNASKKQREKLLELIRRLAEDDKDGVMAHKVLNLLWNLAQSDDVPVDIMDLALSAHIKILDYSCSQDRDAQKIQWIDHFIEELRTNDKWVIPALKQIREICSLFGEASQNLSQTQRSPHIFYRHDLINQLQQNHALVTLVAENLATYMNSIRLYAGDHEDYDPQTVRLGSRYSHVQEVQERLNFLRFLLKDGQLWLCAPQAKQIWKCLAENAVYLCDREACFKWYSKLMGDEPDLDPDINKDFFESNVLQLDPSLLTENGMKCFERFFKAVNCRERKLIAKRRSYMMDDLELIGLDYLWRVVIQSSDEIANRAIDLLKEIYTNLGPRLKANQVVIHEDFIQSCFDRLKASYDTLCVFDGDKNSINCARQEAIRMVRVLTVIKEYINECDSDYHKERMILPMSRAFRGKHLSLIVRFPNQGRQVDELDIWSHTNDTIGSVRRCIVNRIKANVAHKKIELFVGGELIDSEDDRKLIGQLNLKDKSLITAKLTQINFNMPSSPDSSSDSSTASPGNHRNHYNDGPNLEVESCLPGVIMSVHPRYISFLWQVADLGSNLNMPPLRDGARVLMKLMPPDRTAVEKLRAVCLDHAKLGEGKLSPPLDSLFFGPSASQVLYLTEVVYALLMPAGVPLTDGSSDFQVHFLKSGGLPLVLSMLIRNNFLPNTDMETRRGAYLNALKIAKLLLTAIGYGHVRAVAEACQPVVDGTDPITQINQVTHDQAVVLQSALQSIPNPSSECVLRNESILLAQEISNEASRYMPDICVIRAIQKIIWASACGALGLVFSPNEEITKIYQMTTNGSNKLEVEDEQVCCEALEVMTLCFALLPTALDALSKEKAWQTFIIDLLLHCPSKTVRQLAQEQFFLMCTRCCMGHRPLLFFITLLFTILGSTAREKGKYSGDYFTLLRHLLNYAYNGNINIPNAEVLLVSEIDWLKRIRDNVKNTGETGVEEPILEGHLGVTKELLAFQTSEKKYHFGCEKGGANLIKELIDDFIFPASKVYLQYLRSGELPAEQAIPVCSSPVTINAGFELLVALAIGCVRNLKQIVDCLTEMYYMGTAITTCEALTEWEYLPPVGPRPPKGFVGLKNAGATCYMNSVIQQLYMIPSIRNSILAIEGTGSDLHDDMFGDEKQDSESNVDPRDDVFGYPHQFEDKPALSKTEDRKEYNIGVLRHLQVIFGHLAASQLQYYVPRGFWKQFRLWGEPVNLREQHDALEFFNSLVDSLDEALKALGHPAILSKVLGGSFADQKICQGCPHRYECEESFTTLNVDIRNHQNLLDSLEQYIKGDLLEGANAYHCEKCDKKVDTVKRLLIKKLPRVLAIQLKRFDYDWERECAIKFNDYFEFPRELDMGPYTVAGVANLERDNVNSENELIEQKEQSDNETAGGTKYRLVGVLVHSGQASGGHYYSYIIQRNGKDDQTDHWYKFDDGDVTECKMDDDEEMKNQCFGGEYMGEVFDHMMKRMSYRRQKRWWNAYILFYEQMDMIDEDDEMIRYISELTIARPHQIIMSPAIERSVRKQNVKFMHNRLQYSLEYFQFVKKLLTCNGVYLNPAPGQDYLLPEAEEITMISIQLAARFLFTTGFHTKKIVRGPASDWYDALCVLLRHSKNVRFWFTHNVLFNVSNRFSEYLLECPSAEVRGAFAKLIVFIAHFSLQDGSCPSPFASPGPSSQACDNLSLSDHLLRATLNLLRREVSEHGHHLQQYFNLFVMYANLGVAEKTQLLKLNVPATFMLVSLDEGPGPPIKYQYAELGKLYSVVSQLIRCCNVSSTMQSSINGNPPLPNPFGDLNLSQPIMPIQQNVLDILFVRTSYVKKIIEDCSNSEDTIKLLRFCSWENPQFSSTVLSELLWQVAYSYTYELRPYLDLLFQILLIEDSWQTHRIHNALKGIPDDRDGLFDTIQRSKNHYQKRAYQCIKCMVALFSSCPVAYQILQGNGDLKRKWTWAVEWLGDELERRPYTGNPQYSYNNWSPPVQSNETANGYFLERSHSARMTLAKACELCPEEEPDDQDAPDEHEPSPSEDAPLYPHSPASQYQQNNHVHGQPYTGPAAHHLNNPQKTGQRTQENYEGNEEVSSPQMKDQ

Row | Compound | log2 ratio of Biotin-Ahx-Ub-VS probe labelling [1] | log2 ratio of Biotin-Ahx-Ub-VS probe labelling [2] | log2 ratio of Biotin-Ahx-Ub-VS probe labelling [3] | log2 ratio of Biotin-Ahx-Ub-VS probe labelling [4] | log2 ratio of Biotin-Ahx-Ub-VS probe labelling [5] | log2 ratio of Biotin-Ahx-Ub-VS probe labelling [6] | log2 ratio of Biotin-Ahx-Ub-VS probe labelling [7]
1 | CNC(=O)Cn1cc(NC(=O)CCl)cn1 | -0.146 | -0.115 | -0.427 | -0.553 | -0.256 | -1.09 (active) | -0.252
2 | CN(C)S(=O)(=O)c1ccccc1CNC(=O)CCl | -0.154 | 0.0361 | -0.255 | -0.178 | -0.0151 | -0.47 | 0.0246
3 | Cl.Cn1ncc2c1CCCC2NC(=O)CCl (stereo not given) | -0.0339 | -0.154 | -0.121 | -3.69 (active) | -0.276 | 0.0166 | -0.109
4 | CN(Cc1nc2ccccc2[nH]1)C(=O)CCl.Cl | -0.702 | 0.00766 | -0.19 | -0.268 | 0.121 | -0.937 | 0.0427
5 | O=C(CCl)NCc1ccc2c(c1)OCO2 | 0.0979 | 0.0895 | -0.281 | -0.708 | -0.288 | -0.607 | 0.157
6 | O=C(CCl)N(Cc1ccsc1)C1CC1 | -0.302 | -0.0887 | -0.0506 | -0.101 | 0.0505 | -0.949 | -0.0601
7 | Cc1conc1C1CN(C(=O)CCl)C1 | -0.553 | -0.677 | -0.923 | -1.71 (active) | -0.584 | -0.885 | -1.1 (active)
8 | CS(=O)(=O)N1CCCN(C(=O)CCl)CC1 | 0.0618 | -0.0587 | -0.154 | -0.261 | -0.224 | -0.469 | 0.146
9 | N#Cc1ccc(Cl)cc1NC(=O)CCl | -0.451 | 0.0676 | -0.0728 | -0.577 | 0.0403 | -0.441 | 0.0565
10 | O=C(CCl)Nc1cccc2ncccc12 | 0.145 | 0.265 | -0.164 | -0.784 | -0.437 | -1.64 (active) | 0.469

— the supplement of paper PMC11732987, “Enantioselective OTUD7B fragment discovery through chemoproteomics screening and high-throughput optimisation” (Communications Chemistry, 2025)
